For test [1], the target named is Cytochrome P450 1A2 (Homo sapiens) (UniProt P05177). Nature of the test: p450-cyp1a2 (AID 410; calls by dose curve; note: potency is the fitted concentration of half-maximal effect). The conditions noted are these: recombinant CYP1A2, luciferin-ME demethylation, luminescence; series mostly up to 57 µM. The procedure, abridged: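 Read-out is luminescence from luciferin produced by CYP1A2 demethylation of Luciferin-ME (100uM, at Km). Detection reagent stopped the 60 min NADPH-dependent reaction; signals were normalized to 57 uM furafylline.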

The target of test [2] is Mitogen-activated protein kinase 10 (Mus musculus) (UniProt Q61831). Nature of the test: JNK3 AlphaScreen Assay (AID 530; active = well fitted curve in either direction with a large enough effect, not every such curve was filed as active;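 note: kinase came from lysate of stimulated human HepG2 cells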). The conditions noted are these: JNK3 lysate, c-Jun phosphorylation; series mostly up to 57.1 µM. An outline of the steps: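 Biotinylated GST-cJun(1-79) served as substrate for JNK3 in HepG2 lysates stimulated with IL-1beta and TNF-alpha. ATP was 10 uM final, pH 7.6. Ser73 phosphorylation was quantified by AlphaScreen (680 nm excitation).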
On the technique in general: Alpha assays give light when donor and acceptor beads are brought close together.

Test [3] addresses Cytochrome P450 3A4 (Homo sapiens) (UniProt P08684). Nature of the test: qHTS Assay for Inhibitors and Substrates of Cytochrome P450 3A4 (AID 884). Note: potency is the fitted concentration of half-maximal effect; nearly all actives have a fitted effect of over 50% in size. The following applies: recombinant CYP3A4, Luciferin-PPXE luminescence; series mostly up to 57.1 µM. The procedure, abridged:
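Luminescent readout of luciferin produced by CYP3A4 (20 nM) dealkylation of Luciferin-PPXE, 25 uM (its KM). NADPH-driven reaction ran 60 min at RT after 10 min compound preincubation; data scaled to 57 uM ketoconazole as 100% inhibition.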
For orientation: qHTS replaces the single test concentration by a dilution series.

Test [4] shares this target. Nature of the test: qHTS Assay for Activators of Cytochrome P450 3A4 (AID 885). Note: nearly all actives have a fitted effect of over 65% in size. The conditions noted are these: recombinant CYP3A4, Luciferin-PPXE luminescence, 60 min; series mostly up to 57.1 µM. The procedure, abridged:
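Activators are scored by enhanced luminescence from CYP3A4 conversion of luciferin-PPXE (25uM, equal to KM) to luciferin, after 60 min at RT with an NADPH-regenerating system.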

Test [5] has as its target 3',5'-cyclic-AMP phosphodiesterase 4B (Homo sapiens) (UniProt Q07343). Description: qHTS Assay for Inhibitors of PDE-IV (AID 607; active = well fitted activation curve with a large enough effect in the main read-out, with a control signal flat, not every such curve was filed as active). The following applies: HEK293 ACTOne CNG channel cells, membrane potential fluorescence; series mostly up to 22.9 µM. An outline of the steps: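 The readout is membrane depolarisation from a cAMP-sensing CNG channel, detected with a potential dye at ex 535/em 590. Cells were HEK293-derived (endogenous PDE-IV) at 1000 cells/well, titrated up to 22.9 uM final.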

Test [6] has as its target Cytochrome P450 2D6 (Homo sapiens) (UniProt P10635). Description: qHTS Assay for Inhibitors and Substrates of Cytochrome P450 2D6 (AID 891). Note: nearly all actives have a fitted effect of over 60% in size. Note: potency is the fitted concentration of half-maximal effect. The conditions noted are these: recombinant CYP2D6, luciferin-ME EGE luminescence; series mostly up to 57.1 µM. The procedure, abridged:
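Luminescent read-out of luciferin formed by 5 nM human CYP2D6 demethylating 30 uM Luciferin-ME EGE (Km level) over 60 min at room temperature after NADPH regeneration addition. Data normalized to full inhibition by 1.43 uM quinidine.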

Test [7] concerns the target Cytochrome P450 2C19 (Homo sapiens) (UniProt P33261). Nature of the test: qHTS Assay for Inhibitors and Substrates of Cytochrome P450 2C19 (AID 899). Note: nearly all actives have a fitted effect of over 60% in size. Note: potency is the fitted concentration of half-maximal effect. The conditions noted are these: recombinant CYP2C19, luciferin-H EGE luminescence; series mostly up to 57.1 µM. The procedure, abridged:
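NADPH-dependent conversion of Luciferin-H EGE (10uM, at KM) by 5nM enzyme in 50mM KPO4, 60 min at 37C following 10 min compound preincubation. Stopped with luciferin detection buffer; luminescence read after 20 min.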

For test [8], the target named is Cytochrome P450 2C9 (Homo sapiens) (UniProt P11712). Description: qHTS Assay for Inhibitors and Substrates of Cytochrome P450 2C9 (AID 883). Note: nearly all actives have a fitted effect of over 60% in size. Note: potency is the fitted concentration of half-maximal effect. The conditions noted are these: recombinant CYP2C9, luciferin-H luminescence, 60 min; series mostly up to 57.1 µM. An outline of the steps:
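A luminogenic readout tracked human CYP2C9 (10nM) converting deoxyluciferin (100uM, at KM) in 25mM KPO4 during 60 min at 37C with regenerated NADPH. Values normalized to 57uM sulphaphenazole as complete inhibition.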

SMILES strings stand for the structures. Results filed as inconclusive are left out. The source made the active and inactive calls. Unless noted, calls come from the whole dose curve; as a rule, active = well fitted curve in the direction sought with a large enough effect; inconclusive = small, poorly fitted or top-dose-only effect, or another doubt; inactive = no such curve, though single readings can be large; an effect the other way counts as inactive or inconclusive.

Sequence of Cytochrome P450 3A4 (Homo sapiens) (P08684 whole entry, looked up): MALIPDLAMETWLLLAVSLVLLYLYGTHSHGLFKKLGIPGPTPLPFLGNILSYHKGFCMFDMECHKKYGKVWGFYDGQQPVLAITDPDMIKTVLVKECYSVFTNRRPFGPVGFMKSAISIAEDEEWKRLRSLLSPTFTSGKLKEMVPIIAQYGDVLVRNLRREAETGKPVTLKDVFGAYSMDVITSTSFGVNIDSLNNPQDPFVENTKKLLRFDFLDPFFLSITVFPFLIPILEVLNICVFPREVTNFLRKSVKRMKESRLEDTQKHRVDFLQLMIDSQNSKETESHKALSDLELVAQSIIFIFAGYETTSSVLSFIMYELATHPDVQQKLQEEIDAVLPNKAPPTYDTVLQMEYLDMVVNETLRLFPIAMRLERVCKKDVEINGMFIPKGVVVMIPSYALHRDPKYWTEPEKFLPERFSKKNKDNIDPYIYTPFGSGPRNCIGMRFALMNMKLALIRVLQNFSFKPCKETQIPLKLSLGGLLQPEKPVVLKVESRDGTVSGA
Sequence of Cytochrome P450 2C19 (Homo sapiens) (P33261 whole entry, looked up): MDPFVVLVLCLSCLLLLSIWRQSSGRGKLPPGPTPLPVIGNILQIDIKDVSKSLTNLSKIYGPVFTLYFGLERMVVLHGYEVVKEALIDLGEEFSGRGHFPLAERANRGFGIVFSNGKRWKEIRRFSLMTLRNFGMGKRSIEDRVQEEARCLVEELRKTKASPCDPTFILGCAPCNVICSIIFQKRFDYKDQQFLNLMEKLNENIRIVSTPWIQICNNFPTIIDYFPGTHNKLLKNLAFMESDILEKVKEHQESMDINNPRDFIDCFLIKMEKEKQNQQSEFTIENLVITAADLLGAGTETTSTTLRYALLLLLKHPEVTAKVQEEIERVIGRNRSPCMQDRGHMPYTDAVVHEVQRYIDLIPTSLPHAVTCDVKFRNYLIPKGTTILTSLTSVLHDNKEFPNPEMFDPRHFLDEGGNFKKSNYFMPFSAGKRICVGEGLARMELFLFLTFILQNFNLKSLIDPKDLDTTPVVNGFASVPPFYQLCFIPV
Sequence of Cytochrome P450 2C9 (Homo sapiens) (P11712 whole entry, looked up): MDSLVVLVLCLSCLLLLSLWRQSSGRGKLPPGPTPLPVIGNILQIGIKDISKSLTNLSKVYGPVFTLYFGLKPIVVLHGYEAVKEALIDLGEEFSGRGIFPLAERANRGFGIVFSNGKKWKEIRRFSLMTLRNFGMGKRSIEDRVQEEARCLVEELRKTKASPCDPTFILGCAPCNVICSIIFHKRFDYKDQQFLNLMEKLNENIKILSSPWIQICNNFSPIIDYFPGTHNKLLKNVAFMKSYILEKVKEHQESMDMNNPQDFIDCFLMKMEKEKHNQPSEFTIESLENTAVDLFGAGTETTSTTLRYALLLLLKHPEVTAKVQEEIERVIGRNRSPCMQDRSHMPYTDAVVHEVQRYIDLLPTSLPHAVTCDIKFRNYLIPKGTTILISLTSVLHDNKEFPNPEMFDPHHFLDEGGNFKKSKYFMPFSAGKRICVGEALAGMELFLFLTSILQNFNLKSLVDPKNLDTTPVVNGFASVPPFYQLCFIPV
Sequence of Cytochrome P450 2D6 (Homo sapiens) (P10635 whole entry, looked up): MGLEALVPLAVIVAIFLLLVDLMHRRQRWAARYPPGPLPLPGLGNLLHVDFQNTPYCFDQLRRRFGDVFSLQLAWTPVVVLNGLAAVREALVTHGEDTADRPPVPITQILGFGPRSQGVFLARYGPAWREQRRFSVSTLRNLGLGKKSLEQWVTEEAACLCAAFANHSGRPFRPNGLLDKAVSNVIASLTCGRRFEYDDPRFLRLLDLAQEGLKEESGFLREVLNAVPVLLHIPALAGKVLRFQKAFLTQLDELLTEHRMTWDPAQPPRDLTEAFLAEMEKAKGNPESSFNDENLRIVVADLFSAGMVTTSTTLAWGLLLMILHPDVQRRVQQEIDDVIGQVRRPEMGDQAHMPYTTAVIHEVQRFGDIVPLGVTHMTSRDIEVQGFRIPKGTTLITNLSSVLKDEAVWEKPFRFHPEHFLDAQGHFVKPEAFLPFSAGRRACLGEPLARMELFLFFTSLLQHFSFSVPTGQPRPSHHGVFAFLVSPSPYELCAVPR
Sequence of 3',5'-cyclic-AMP phosphodiesterase 4B (Homo sapiens) (Q07343 whole entry, looked up): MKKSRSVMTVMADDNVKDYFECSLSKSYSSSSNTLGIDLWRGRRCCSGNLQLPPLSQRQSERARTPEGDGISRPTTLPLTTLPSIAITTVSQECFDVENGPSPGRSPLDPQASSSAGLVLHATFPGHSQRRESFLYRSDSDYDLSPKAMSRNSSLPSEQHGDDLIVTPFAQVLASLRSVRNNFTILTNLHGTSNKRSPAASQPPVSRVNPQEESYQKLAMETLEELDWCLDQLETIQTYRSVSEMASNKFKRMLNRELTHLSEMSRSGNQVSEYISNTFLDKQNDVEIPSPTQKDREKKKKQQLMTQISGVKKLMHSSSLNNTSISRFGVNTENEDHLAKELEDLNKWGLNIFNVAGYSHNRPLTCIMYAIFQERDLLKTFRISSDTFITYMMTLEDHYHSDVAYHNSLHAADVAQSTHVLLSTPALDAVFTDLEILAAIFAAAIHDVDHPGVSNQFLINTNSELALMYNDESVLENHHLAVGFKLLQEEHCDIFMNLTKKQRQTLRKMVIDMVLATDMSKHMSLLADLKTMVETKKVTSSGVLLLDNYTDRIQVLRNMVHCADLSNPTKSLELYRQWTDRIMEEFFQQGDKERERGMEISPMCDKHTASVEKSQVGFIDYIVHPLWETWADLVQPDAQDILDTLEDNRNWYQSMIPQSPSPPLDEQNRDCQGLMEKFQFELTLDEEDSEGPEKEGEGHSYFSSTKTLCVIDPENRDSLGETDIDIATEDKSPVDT
Sequence of Cytochrome P450 1A2 (Homo sapiens) (P05177 whole entry, looked up): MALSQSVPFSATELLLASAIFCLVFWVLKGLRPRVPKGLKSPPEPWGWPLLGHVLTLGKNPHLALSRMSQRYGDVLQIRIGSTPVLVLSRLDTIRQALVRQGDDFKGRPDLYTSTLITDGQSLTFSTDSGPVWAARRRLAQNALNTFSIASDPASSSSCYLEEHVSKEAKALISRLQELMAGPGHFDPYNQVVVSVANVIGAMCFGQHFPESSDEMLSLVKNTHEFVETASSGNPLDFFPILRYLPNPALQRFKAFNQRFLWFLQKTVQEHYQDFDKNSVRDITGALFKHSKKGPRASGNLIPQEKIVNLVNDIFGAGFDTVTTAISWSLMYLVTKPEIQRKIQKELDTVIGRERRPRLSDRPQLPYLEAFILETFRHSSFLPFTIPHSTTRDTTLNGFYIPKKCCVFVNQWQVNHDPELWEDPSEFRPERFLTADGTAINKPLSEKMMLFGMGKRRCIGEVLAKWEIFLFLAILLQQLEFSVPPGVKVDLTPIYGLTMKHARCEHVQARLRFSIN

As to `CCC/C=C(\CCC)C(NC(=O)c1cccs1)c1ccc(C(F)(F)F)cc1` (centres undefined), the Potency in test [1] was 3.16 µM (active); in test [3] it was 2.51 µM (active). In addition, the Potency entry in test [2] and in test [4] was “inactive” each time.

Turning to `CC[C@H]1C(=O)OC[C@@H]1Cc1cncn1C`, the Potency result in test [1], in test [2], in test [5] and in test [6] was “inactive” throughout.

As for `COC(=O)[C@@]1(Cc2ccc(F)cc2)[C@@H]2C(=CC(=O)[C@H]2CC(=O)C(=O)N2CCCC2)CN1C(=O)c1ccccc1`, the Potency entry in test [1], in test [2], in test [5] and in test [4] was “inactive” in each case.

In the case of `CCCCCC1=C2CNC(Cc3ccccc3)(C(=O)OC)C=C2C(C)C1=O` (centres undefined), the Potency in test [1] was 15.8 µM (active); in test [7], 6.31 µM (active). Also, the Potency entry in test [2], in test [5] and in test [4] was “inactive” in each case.

Regarding `CC(C)C[C@@H](CC(=O)N[C@@H](CCC(=O)O)CC(=O)O)NC(=O)[C@@H]1CCCC[C@H]1NC(=O)C[C@@H](NC(=O)C[C@H](CO)NC(=O)[C@@H]1CCCC[C@H]1N)C(C)C`, the Potency entry in test [1], in test [2], in test [5], in test [6] and in test [7] was “inactive” throughout.

As to `COC(=O)[C@@]1(Cc2ccc(F)cc2)[C@H]2c3cc(C(=O)N4CCCC4)n(CCc4ccc(OC)c(Br)c4)c3C[C@H]2CN1C(=O)c1ccccc1`, the Potency is 15.8 µM (active) in test [1], 3.16 µM (active) in test [8], 2.51 µM (active) in test [3] and 5.01 µM (active) in test [7]. In addition, the Potency result in test [2] and in test [4] was “inactive” in each case.

With `CCCC[C@@H]1C[C@H]1C(NC(=O)c1cccs1)c1ccc(C(F)(F)F)cc1` (some centres undefined), the Potency is 2 µM (active) in test [1], 1.58 µM (active) in test [8] and 3.16 µM (active) in test [3]. Moreover, the Potency entry in test [2], in test [4] and in test [7] was “inactive” throughout.

As to `COC(=O)[C@@]1(Cc2ccc(F)cc2)[C@@H]2C(=CC(=O)[C@H]2CC(=O)C(=O)N(C)C)CN1C(=O)c1ccccc1`, the Potency entry in test [1], in test [2], in test [5] and in test [4] was “inactive” in each case.

Regarding `C[C@@H](C(=O)Nc1ccc2ccccc2c1)[C@H]1C[C@]1(C)[C@H](NS(=O)(=O)c1ccc(-c2ccccc2)cc1)c1ccccc1`, the Potency in test [1] was 15.8 µM (active); in test [6], 2 µM (active). For the same compound, the Potency entry in test [2], in test [5] and in test [4] was “inactive” throughout.

For `CC[C@@H]1OC(=O)[C@@H](C)[C@H](O[C@@H]2C[C@@](C)(OC)[C@@H](O)[C@H](C)O2)[C@H](C)[C@H](O[C@@H]2O[C@@H](C)C[C@@H](N(C)C)[C@H]2O)[C@@](C)(O)C[C@H](C)C(=O)[C@@H](C)[C@H](O)[C@@]1(C)O`, the Potency result in test [1], in test [2], in test [5], in test [6] and in test [7] was “inactive” throughout.

With `CCC/C=C(\CCC)C(NC(=O)c1cccs1)c1ccc(C(=O)OC)cc1` (centres undefined), the Potency was 5.01 µM (active) in test [1], 2 µM (active) in test [8], 1.26 µM (active) in test [3] and 0.794 µM (active) in test [7]. Besides, the Potency entry in test [2] and in test [4] was “inactive” in each case.

For the compound `c1ccc2c(c1)Cc1cc3ccccc3nc1-2`, the Potency in test [1] was 0.1 µM (active); in test [8] it was 10 µM (active); in test [3], 20 µM (active); in test [6] it was 12.6 µM (active); in test [7], 5.01 µM (active). For the same compound, the Potency result in test [2] and in test [4] was “inactive” in each case.

For the compound `COC(=O)[C@@]1(Cc2ccccc2)[C@H]2c3cc(C(=O)N4CCCC4)n(Cc4ccc(O)c(OC)c4)c3C[C@H]2CN1C(=O)c1ccccc1`, the Potency in test [1] is 25.1 µM (active); in test [8] it was 2.51 µM (active); in test [3], 2 µM (active); in test [7], 0.501 µM (active). Moreover, the Potency result in test [2] and in test [4] was “inactive” in each case.

As for `CCC[C@@H]1C[C@@]1(CCC)C(NS(=O)(=O)c1cccc2cccnc12)c1ccc(Cl)cc1` (some centres undefined), the Potency result in test [1], in test [2] and in test [4] was “inactive” throughout. Moreover, the Potency in test [8] was 7.94 µM (active); in test [3], 0.794 µM (active); in test [7], 3.16 µM (active).

Consider `CCCC[C@@H]1C[C@H]1C(NC(=O)c1ccc(C(F)(F)F)cc1)c1ccc(C(=O)OC)cc1` (some centres undefined), for which the Potency in test [1] is 15.8 µM (active); in test [3] it was 5.01 µM (active). Further, the Potency entry in test [2] and in test [4] was “inactive” each time.

With `CC[C@H]1C2=C3C(CC[C@H]4C(OC)OC[C@](C)([C@@H]34)N(C(=O)OC(C)(C)C)C2)C(CO)C1CO` (some centres undefined), the Potency in test [1] is 12.6 µM (active). Also, the Potency result in test [2], in test [5], in test [4] and in test [7] was “inactive” each time.

For `CCCC[C@@H]1C[C@H]1C(NC(=O)c1ccco1)c1ccc(-c2ccccc2)cc1` (some centres undefined), the results for the Potency in test [1] and in test [8] were 5.01 µM (active) and 3.16 µM (active), respectively. Also, the Potency entry in test [2] and in test [4] was “inactive” throughout.

Take `CCC/C=C(\CCC)C(NS(=O)(=O)c1ccc(C(F)(F)F)cc1)c1ccc(-c2ccccc2)cc1` (centres undefined): the Potency result in test [1], in test [2], in test [5] and in test [4] was “inactive” in each case. Further, in test [7], the Potency was 7.94 µM (active).

Take `COc1cc2nc3c(c([Si](C)(C)C(C)(C)C)c2cc1OC)Cn1c-3cccc1=O`: the Potency in test [1] was 5.01 µM (active); in test [3], 3.98 µM (active). For the same compound, the Potency result in test [2] and in test [4] was “inactive” in each case.

On to `CCCC1(C(=O)OC)C=C2C(=C(C)C(=O)C2C)CN1` (centres undefined), for which the Potency entry in test [1], in test [2], in test [5] and in test [4] was “inactive” in each case.

Turning to `CC1=C(\C=C/C(C)=C/C=C\C(C)=C\CO)C(C)(C)CCC1`, the Potency entry in test [1], in test [2], in test [8], in test [6] and in test [7] was “inactive” in each case.

These data come from PubChem BioAssay (NCATS).
